From PubChem BioAssay (Tox21)
Values joined by “and” are separate entries in the source; they are usually repeats but may differ in a detail not shown here. Identical values can stand only once. The source holds several records for some structures; these can differ, active in one and inactive in another. Active and inactive are the calls of the source. Entries that show only a call come without a potency. Unless noted, calls follow the shape of the dose curve; as a rule, active = well fitted curve in the direction sought with a large enough effect in the repeat runs; inconclusive = weak or mixed curves; inactive = no such curve, though single readings can be large; an effect the other way counts as inactive or inconclusive.

Experiments:
[1] = qHTS assay to identify small molecule antagonists of the thyroid receptor (TR) signaling pathway (AID 743065); also: nearly all actives have a fitted effect of over 55% in size; also: potency is read from the fitted curve at half-maximal effect
How it was run: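 GH3.TRE-Luc rat pituitary cells carrying two TR response elements driving luciferase were plated for 4 h, given compound plus 1 nM T3 (final), and incubated 23.5 h at 37 C. ONE-Glo luminescence measured reporter inhibition; CellTiter-Fluor fluorescence tracked cytotoxicity.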

[2] = molecular target: Estrogen receptor (Homo sapiens) (UniProt P03372); test: qHTS assay to identify small molecule antagonists of the estrogen receptor alpha (ER-alpha) signaling pathway (AID 743069; active = well fitted curve in the direction sought with a large enough effect in the signal ratio in the repeat runs, not every such curve was filed as active; inconclusive = weak or mixed curves, or effect the other way; inactive = no such curve, though single readings can be large or run the other way; the % refers to the signal ratio; also: potency is read from the fitted curve at half-maximal effect)
How it was run: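 Screening used a UAS-driven beta-lactamase reporter integrated into HEK293 cells expressing ER-alpha, stimulated with 17beta-estradiol alongside test compounds over 18 hr at 37C; signal came from LiveBLAzer B/G FRET fluorescence.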

[3] = qHTS assay to identify small molecule antagonists of the estrogen receptor alpha (ER-alpha) signaling pathway - cell viability counter screen (AID 743074; calls by dose curve; also: nearly all actives have a fitted effect of over 45% in size; also: potency is read from the fitted curve at half-maximal effect)
[4] = molecular target: Estrogen receptor (Homo sapiens) (UniProt P03372); test: qHTS assay to identify small molecule agonists of the estrogen receptor alpha (ER-alpha) signaling pathway (AID 743075; calls by dose curve)
[5] = molecular target: Estrogen receptor (Homo sapiens) (UniProt P03372); test: qHTS assay to identify small molecule agonists of the estrogen receptor alpha (ER-alpha) signaling pathway using the BG1 cell line (AID 743079); details: BG1Luc4E2 cells, ERE-luciferase agonist, 22 h; activation: at 70.3 µM (top of the series); also: nearly all actives have a fitted effect of over 20% in size; also: potency is read from the fitted curve at half-maximal effect
[6] = qHTS assay to identify small molecule antagonists of the estrogen receptor alpha (ER-alpha) signaling pathway using the BG1 cell line (AID 743080; calls by dose curve;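 also: BG1 cells stimulated with 17beta-estradiol alongside compound; nearly all actives have a fitted effect of over 25% in size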); details: BG1Luc4E2 ERE-luciferase antagonist mode, luminescence; activity change, negative = inhibition: at 70.3 µM (top of the series)
How it was run: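 BG1Luc4E2, endogenous ER-alpha, 4xERE-luc; 5 d charcoal-stripped FBS, phenol red free; 24 h plating; cpd + 17beta-estradiol 21.5 h, 37 C/5% CO2; CellTiter-Fluor viability 30 min, then ONE-Glo luciferase 30 min RT.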

[7] = qHTS assay to identify small molecule antagonists of the estrogen receptor alpha (ER-alpha) signaling pathway using the BG1 cell line - cell viability counter screen (AID 743081);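 also: compound given together with 17beta-estradiol as the ER stimulus; nearly all actives have a fitted effect of over 45% in size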; also: potency is read from the fitted curve at half-maximal effect
Aromatase (Homo sapiens) = Aromatase (Homo sapiens) (UniProt P11511); test: qHTS assay to identify aromatase inhibitors (AID 743083); also: nearly all actives have a fitted effect of over 55% in size; also: potency is read from the fitted curve at half-maximal effect
[8] = qHTS assay to identify aromatase inhibitors - cell viability counter screen (AID 743084);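 also: cells stimulated with testosterone during compound exposure; nearly all actives have a fitted effect of over 55% in size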; also: potency is read from the fitted curve at half-maximal effect
[9] = qHTS assay for small molecule agonists of the antioxidant response element (ARE) signaling pathway - cell viability counter screen (AID 743203; calls by dose curve; also: nearly all actives have a fitted effect of over 55% in size; also: potency is read from the fitted curve at half-maximal effect)
How it was run: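 Viability counter screen: CellTiter-Glo luminescence, read after 30 min at room temperature, in ARE-bla HepG2 wells. Compound exposure lasted 16 h at 37C/5% CO2, following a 5 h pre-incubation of the cells after plating.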

[10] = qHTS assay for small molecule activators of the heat shock response signaling pathway - cell viability counter screen (AID 743209); also: nearly all actives have a fitted effect of over 50% in size; also: potency is read from the fitted curve at half-maximal effect
How it was run: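 Cytotoxicity counter screen run in the same wells as the heat-shock bla reporter assay: HeLa HSE-bla cells, 5 h compound exposure at 37 C, viability read by CellTiter-Glo luminescence.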

[11] = qHTS assay for small molecule activators of the heat shock response signaling pathway (AID 743210; active = well fitted activation curve with a large enough effect in the signal ratio in the repeat runs, with a control signal flat, not every such curve was filed as active; inconclusive = weak or mixed curves; the % refers to the signal ratio;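 also: HeLa cells with beta-lactamase reporter driven by heat shock elements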)
How it was run: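 Activation of heat shock element-controlled beta-lactamase expression is measured in HeLa cells by LiveBLAzer FRET fluorescence, with compound exposure lasting 5 h at 37 C and substrate loading 2.5 h at room temperature.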

[12] = system: thyroid hormone receptor (rat, GH3 cells); test: qHTS assay to identify small molecule agonists of the thyroid receptor (TR) signaling pathway (AID 743066; calls by dose curve)
[13] = molecular target: Aryl hydrocarbon receptor (Homo sapiens) (UniProt P35869); test: qHTS assay to identify small molecule that activate the aryl hydrocarbon receptor (AhR) signaling pathway (AID 743085); also: nearly all actives have a fitted effect of over 15% in size; also: potency is read from the fitted curve at half-maximal effect;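 as to activation: HG2L7.5c1 human HepG2 liver cells with stably integrated DRE-driven firefly reporter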
How it was run: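 AhR agonist activity is inferred from enhanced light output of a DRE-controlled firefly luciferase reporter in HepG2 cells, measured with ONE-Glo following 24 h treatment at 37C.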

[14] = qHTS assay to identify small molecule that activate the aryl hydrocarbon receptor (AhR) signaling pathway - cell viability counter screen (AID 743086); also: nearly all actives have a fitted effect of over 45% in size; also: potency is read from the fitted curve at half-maximal effect
How it was run: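 HepG2-AhR-luc (HG2L7.5c1) cells, 4000/well, were preincubated 5 h at 37C, exposed to compound in qHTS format for 24 hr at 37C, then given CellTiter-Fluor for 30 min; viability was read as fluorescence in the reporter wells.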

[15] = qHTS assay to identify small molecule antagonists of the peroxisome proliferator-activated receptor gamma (PPARg) signaling pathway - cell viability counter screen (AID 743194); also: nearly all actives have a fitted effect of over 55% in size; also: potency is read from the fitted curve at half-maximal effect
How it was run: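 PPARg-UAS-bla HEK293H cells were plated, rested 5 h at 37 C, then treated with compounds plus rosiglitazone (50 nM final) for 17 h at 37 C; viability was then read by CellTiter-Glo luminescence after 30 min at room temperature.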

[16] = qHTS assay to identify small molecule agonists of the peroxisome proliferator-activated receptor delta (PPARd) signaling pathway - cell viability counter screen (AID 743211); also: nearly all actives have a fitted effect of over 55% in size; also: potency is read from the fitted curve at half-maximal effect
How it was run: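 qHTS cell viability: PPARd-bla HEK293H; 17 h cpd, 37C; CellTiter-Glo, luminescence at 30 min RT.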

[17] = molecular target: Peroxisome proliferator-activated receptor gamma (Homo sapiens) (UniProt P37231); test: qHTS assay to identify small molecule agonists of the peroxisome proliferator-activated receptor gamma (PPARg) signaling pathway (AID 743094; active = well fitted activation curve with a large enough effect in the signal ratio in the repeat runs, not every such curve was filed as active; inconclusive = weak or mixed curves, or effect the other way; inactive = no such curve, though single readings can be large or run the other way; the % refers to the signal ratio)
How it was run: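 Agonist activity was taken from a beta-lactamase reporter (FRET substrate, 1 h at room temperature) in HEK293H cells carrying a PPARg UAS-bla construct. Compounds in DMSO were incubated 17 h at 37C after a 5 h cell pre-incubation.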

[18] = qHTS assay for small molecule agonists of the antioxidant response element (ARE) signaling pathway (AID 743202; active = well fitted activation curve with a large enough effect in the signal ratio in the repeat runs, not every such curve was filed as active; inconclusive = weak or mixed curves, or effect the other way; inactive = no such curve, though single readings can be large or run the other way; the % refers to the signal ratio; also: potency is read from the fitted curve at half-maximal effect)
How it was run: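 Steps: seed ARE-bla HepG2 cells (2,000/well); incubate 5 h at 37 C; add compounds by pin tool; incubate 16 h at 37 C; add FRET substrate; read fluorescence after 2 h at RT.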

[19] = molecular target: Peroxisome proliferator-activated receptor gamma (Homo sapiens) (UniProt P37231); test: qHTS assay to identify small molecule antagonists of the peroxisome proliferator-activated receptor gamma (PPARg) signaling pathway (AID 743191; calls by dose curve; also: nearly all actives have a fitted effect of over 30% in size)
How it was run: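 GeneBLAzer PPARg UAS-bla HEK293H cells carrying a UAS-driven beta-lactamase reporter were plated at 3000 cells/well, preincubated 5 h at 37C, then given compound for 17 h at 37C; LiveBLAzer B/G FRET substrate was read after 1 h at room temperature.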

Chain of Peroxisome proliferator-activated receptor gamma (Homo sapiens) (P37231 whole entry, looked up): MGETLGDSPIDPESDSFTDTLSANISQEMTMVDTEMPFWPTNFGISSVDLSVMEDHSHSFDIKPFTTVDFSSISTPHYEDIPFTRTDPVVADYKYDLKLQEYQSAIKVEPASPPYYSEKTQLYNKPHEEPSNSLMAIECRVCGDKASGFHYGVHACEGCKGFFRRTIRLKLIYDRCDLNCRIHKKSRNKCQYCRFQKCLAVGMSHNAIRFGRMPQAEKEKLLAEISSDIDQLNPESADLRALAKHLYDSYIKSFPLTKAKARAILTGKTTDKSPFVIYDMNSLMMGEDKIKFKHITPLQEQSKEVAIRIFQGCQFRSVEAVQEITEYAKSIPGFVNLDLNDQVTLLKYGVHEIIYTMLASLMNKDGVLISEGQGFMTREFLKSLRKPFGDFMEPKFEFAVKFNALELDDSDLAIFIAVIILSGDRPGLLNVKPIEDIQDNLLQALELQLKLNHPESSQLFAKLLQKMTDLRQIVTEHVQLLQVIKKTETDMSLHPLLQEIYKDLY
Chain of Estrogen receptor (Homo sapiens) (P03372 whole entry, looked up): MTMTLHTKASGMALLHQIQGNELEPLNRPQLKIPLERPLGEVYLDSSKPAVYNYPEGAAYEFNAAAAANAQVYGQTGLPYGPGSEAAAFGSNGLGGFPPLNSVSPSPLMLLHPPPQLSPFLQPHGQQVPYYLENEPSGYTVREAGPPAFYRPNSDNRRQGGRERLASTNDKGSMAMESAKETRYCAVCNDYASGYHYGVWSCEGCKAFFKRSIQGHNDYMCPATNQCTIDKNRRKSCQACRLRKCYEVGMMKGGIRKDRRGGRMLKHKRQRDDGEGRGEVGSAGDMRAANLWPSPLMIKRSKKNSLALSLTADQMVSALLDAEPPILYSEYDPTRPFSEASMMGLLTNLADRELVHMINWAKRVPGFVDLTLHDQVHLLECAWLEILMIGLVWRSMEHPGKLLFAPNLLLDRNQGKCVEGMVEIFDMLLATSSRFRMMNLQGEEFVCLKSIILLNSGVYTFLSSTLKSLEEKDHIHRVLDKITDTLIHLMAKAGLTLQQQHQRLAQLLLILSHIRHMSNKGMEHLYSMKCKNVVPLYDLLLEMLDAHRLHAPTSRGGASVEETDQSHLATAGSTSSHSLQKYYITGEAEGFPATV
Chain of Aryl hydrocarbon receptor (Homo sapiens) (P35869 whole entry, looked up): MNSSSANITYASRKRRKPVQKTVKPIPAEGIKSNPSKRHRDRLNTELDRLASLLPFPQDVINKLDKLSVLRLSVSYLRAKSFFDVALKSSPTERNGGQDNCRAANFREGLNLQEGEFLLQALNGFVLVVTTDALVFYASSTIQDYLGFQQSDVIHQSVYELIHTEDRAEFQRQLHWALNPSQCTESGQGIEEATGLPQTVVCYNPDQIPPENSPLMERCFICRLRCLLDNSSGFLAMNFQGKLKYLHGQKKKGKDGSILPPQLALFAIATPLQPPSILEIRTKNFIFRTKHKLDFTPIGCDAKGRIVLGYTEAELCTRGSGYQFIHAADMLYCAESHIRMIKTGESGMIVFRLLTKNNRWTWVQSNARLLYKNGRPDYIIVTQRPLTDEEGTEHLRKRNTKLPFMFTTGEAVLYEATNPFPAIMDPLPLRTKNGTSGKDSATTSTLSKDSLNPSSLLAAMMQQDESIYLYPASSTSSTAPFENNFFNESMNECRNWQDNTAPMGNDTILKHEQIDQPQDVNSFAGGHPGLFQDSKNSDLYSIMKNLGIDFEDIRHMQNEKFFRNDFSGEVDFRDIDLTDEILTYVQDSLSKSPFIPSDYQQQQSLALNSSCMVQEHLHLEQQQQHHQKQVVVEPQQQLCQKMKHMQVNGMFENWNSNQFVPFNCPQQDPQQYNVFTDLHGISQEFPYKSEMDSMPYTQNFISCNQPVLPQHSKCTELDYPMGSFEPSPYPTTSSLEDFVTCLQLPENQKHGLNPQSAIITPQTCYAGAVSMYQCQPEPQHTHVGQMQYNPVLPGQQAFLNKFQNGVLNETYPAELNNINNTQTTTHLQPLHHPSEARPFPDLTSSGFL
Chain of Aromatase (Homo sapiens) (P11511 whole entry, looked up): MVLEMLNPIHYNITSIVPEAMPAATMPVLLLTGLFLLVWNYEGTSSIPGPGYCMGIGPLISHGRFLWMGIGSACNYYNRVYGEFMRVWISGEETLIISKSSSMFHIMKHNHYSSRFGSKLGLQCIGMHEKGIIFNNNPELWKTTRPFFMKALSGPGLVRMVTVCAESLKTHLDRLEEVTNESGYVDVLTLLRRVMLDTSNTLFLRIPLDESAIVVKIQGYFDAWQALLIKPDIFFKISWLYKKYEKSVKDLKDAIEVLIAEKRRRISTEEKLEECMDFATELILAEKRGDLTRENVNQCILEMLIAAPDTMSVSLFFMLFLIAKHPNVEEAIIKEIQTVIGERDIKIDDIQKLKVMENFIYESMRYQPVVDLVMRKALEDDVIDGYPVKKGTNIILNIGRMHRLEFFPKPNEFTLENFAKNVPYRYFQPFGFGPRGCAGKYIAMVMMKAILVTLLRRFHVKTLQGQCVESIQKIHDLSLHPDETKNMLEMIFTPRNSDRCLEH

Row | SMILES | Potency [1] | Potency [2] | Potency [3] | Potency [4] | Potency [5] | Potency [6] | Potency [7] | Potency (Aromatase (Homo sapiens)) | Potency [8] | Potency [9] | Potency [10] | Potency [11] | Potency [12] | Potency [13] | Potency [14] | Potency [15] | Potency [16] | Potency [17] | Potency [18] | Potency [19]
1 | COc1cccc(CCc2ccccc2OCC(CN(C)C)OC(=O)CCC(=O)O)c1 (centres undefined) | 13.3 µM (active) | inactive | inactive | inactive | inactive | inactive | inactive | inactive | inactive | inactive | inactive | inactive | – | – | – | – | – | – | – | –
2 | CC1=C(/C=C/C(C)=C/C=C/C(C)=C\C=O)C(C)(C)CCC1 | 29 µM (active) | – | – | – | – | – | – | – | – | 51.6 µM (active) | – | – | inactive | inactive | inactive | inactive | 41.3 µM (active) | – | – | –
3 | CSc1ccc2c(c1)N(CCC1CCCCN1C)c1ccccc1S2 (centres undefined) | 7.5 µM (active) and 9.65 µM (active) | 23.9 µM [inconclusive] (active) | 54.7 µM (active) | inactive | – | inactive | inactive and 68.3 µM (active) | 27.2 µM (active) | 21.6 µM (active) | 27.2 µM (active) and 23.7 µM (active) | 54.7 µM (active) and 29.8 µM (active) | – | – | inactive | 27.2 µM (active) | 38.7 µM (active) and 15 µM (active) | inactive and 9.44 µM (active) | – | – | –
4 | NC(=O)C(=O)N/N=C/c1ccc([N+](=O)[O-])o1 | 21.1 µM (active) | inactive | inactive | inactive | inactive | – | inactive | – | – | inactive | – | – | – | – | inactive | inactive | inactive | inactive | 29.8 µM (active) | –
5 | O=C(Oc1ccccc1)c1cccc(C(=O)Oc2ccccc2)c1 | inactive | – | – | – | – | – | – | inactive | – | – | inactive | – | inactive | – | inactive | – | – | – | – | –
6 | CN(C)c1ccc(N=Nc2ccccc2C(=O)O)cc1 | 9.69 µM (active) | – | – | inactive | – | inactive | – | 54.5 µM (active) | 24.3 µM (active) | 61.1 µM (active) | – | – | inactive | 54.5 µM (active) | – | – | – | – | – | inactive
7 | O=C(O)CCn1c2c(c3ccccc31)C[C@H](NS(=O)(=O)c1ccc(F)cc1)CC2 | inactive | – | inactive | – | – | – | – | inactive | inactive | – | inactive | – | inactive | inactive | inactive | inactive | inactive | – | – | –
8 | CCN1CCN(c2cc(-c3ccc(F)cc3)c3c(n2)CCCCCC3)CC1 | 18.8 µM (active) | – | inactive | – | – | – | – | inactive | inactive | inactive | inactive | inactive | inactive | inactive | inactive | inactive | – | inactive | – | inactive
9 | Cc1cc(Nc2ccc(O)cc2)ccc1N | 7.66 µM (active) | – | inactive | – | – | – | 54.2 µM (active) | 27.2 µM (active) | 24.2 µM (active) | – | inactive | – | inactive | – | – | 12.2 µM (active) | inactive | – | – | –
10 | CCCCCCCCCC(=O)N(C)C | inactive | – | inactive | – | – | – | inactive | – | – | inactive | inactive | inactive | inactive | – | inactive | – | inactive | – | – | –
11 | CCNc1nc(NC(C)CC)nc(OC)n1 (centres undefined) | inactive | – | inactive | – | – | – | inactive | inactive | inactive | inactive | – | – | inactive | – | inactive | inactive | inactive | inactive | – | inactive
12 | C=CC(=O)OCCOCC(CC)(COCCOC(=O)C=C)COCCOC(=O)C=C | inactive | – | inactive | – | – | – | – | 10.1 µM (active) | 2.84 µM (active) | inactive | 18.1 µM (active) | – | inactive | inactive | 71.4 µM (active) | – | 51 µM (active) | – | – | –
13 | CCCCCCOc1ccc(O)cc1 | 6.86 µM (active) | – | – | inactive | 8.63 µM (active) | – | inactive | – | – | inactive | inactive | inactive | inactive | – | inactive | – | inactive | – | 27.3 µM (active) | –
14 | Cc1cc2c(C(C)C)c(O)c(O)c(C=O)c2c(O)c1-c1c(C)cc2c(C(C)C)c(O)c(O)c(C=O)c2c1O | 9.44 µM (active) | 9.52 µM [inconclusive] (active) | 21.3 µM (active) | inactive | – | – | – | 21.1 µM (active) | 26.6 µM (active) | 8.41 µM (active) | 13.3 µM (active) | – | – | inactive | – | 8.41 µM (active) | 9.44 µM (active) | – | – | –
15 | CC(C)(c1cc(Br)c(OCCO)c(Br)c1)c1cc(Br)c(OCCO)c(Br)c1 | 9.47 µM (active) | – | – | inactive | – | – | – | – | inactive | 18.9 µM (active) | 17 µM (active) | – | inactive | – | inactive | 17 µM (active) | 15.1 µM (active) | inactive | – | –
